This passage reports growth inhibition, inhibition and outcome results from PubChem BioAssay.

A short description of assay [1]: antimalarial activity against Dd2 strain (AID 2302;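 active = growth inhibition above 50% at the single 2 µM test dose, taken to imply half-maximal potency below 2 µM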;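 note: 0% = DMSO untreated growth and 100% = chloroquine plus artemisinin killed control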). Particulars: P. falciparum Dd2 in RBCs, LDH growth readout, 72 h; at 2 µM; stronger effect = higher value.
Assay [2] can be described thus: HepG2 cytotoxicity, primary screen, cytotoxicity control for P. falciparum antimalarial project, cell-based, ATP luminescence (AID 2303;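 active = inhibition above 50%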;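 note: 0% = DMSO wells and 100% = digitonin-killed cells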). Particulars: HepG2 viability, 24-48 h, at 10 µM, stronger effect = higher value.
In assay [3] the target is L-lactate dehydrogenase (Plasmodium falciparum (isolate CDC / Honduras)) (UniProt Q27743). As to the kind of experiment: PfLDH activity inhibition – cell lysate, 3D7 strain, counter-screen for P. falciparum growth inhibition project (AID 2304).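 Note: 0% = vehicle and 100% = reference inhibitor.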 Particulars: P. falciparum 3D7 crude extract, LDH APAD/NBT absorbance; at 2 µM; stronger effect = higher value.
L-lactate dehydrogenase (Plasmodium falciparum (isolate CDC / Honduras)), sequence (Q27743 whole entry, looked up): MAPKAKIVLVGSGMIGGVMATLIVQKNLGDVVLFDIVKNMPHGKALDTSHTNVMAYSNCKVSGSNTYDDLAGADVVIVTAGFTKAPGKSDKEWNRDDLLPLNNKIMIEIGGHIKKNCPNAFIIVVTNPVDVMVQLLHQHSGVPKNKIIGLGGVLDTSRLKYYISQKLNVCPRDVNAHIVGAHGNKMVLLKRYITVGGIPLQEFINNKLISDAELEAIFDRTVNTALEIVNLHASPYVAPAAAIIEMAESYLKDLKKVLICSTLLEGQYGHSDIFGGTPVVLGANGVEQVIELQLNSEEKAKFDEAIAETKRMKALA
Assay [4] in a line: inhibition of 3D7 malaria parasite growth – strain 3D7 (AID 2306).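 Note: 0% = DMSO wells and 100% = chloroquine plus artemisinin control wells.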 Particulars: P. falciparum 3D7 erythrocytic growth, LDH absorbance, 72 h; at 2 µM; stronger effect = higher value.
The target in assay [5] is Calcium-dependent protein kinase 1 (Plasmodium falciparum (isolate 3D7)) (UniProt P62344). As to the kind of experiment: PfCDPK1 kinase inhibitors, biochemical, TCAMS library (AID 1159585; cut-off not given, nearly all actives have IC50 up to about 0.98 µM;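 note: inhibitors leave more ATP so luminescence rises with inhibition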). Particulars: recombinant PfCDPK1, Kinase-Glo ATP depletion luminescence.
Calcium-dependent protein kinase 1 (Plasmodium falciparum (isolate 3D7)), sequence (P62344 whole entry, looked up): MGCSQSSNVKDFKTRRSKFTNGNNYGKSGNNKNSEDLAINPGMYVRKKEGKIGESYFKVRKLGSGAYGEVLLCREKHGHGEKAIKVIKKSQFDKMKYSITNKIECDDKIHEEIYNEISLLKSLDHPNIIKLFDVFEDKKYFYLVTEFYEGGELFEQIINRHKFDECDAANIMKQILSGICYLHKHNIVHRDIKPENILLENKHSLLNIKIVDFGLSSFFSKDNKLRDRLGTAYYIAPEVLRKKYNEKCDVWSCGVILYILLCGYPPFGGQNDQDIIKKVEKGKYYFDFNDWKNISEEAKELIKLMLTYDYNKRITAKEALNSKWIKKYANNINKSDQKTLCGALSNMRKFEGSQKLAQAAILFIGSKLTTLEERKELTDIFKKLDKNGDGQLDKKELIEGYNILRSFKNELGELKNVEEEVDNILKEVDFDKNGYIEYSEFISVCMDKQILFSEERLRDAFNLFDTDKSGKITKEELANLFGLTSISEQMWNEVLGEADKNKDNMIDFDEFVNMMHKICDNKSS
In assay [6] the target is Plasmodium falciparum protein kinase 6 (PK6, PF3D7_1337100) (UniProt Q8IDW1). As to the kind of experiment: PfPK6 kinase inhibitors, biochemical, TCAMS library (AID 1159586). Particulars: recombinant PfPK6, Kinase-Glo ATP depletion luminescence.
Plasmodium falciparum protein kinase 6 (PK6, PF3D7_1337100), sequence (Q8IDW1 1-305): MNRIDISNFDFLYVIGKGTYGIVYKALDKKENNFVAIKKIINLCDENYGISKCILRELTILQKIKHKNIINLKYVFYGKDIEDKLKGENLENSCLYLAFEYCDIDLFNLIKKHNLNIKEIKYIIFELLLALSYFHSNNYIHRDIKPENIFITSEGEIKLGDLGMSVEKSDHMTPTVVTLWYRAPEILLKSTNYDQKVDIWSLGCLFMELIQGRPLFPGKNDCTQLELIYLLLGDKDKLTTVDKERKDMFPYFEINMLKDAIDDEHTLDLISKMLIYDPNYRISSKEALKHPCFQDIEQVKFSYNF
Assay [7] deals with Protein kinase 7 (PK7), Plasmodium falciparum 3D7 (PF3D7_0213400) (UniProt Q7YTF7). As to the kind of experiment: inhibition of Plasmodium PK7 catalytic activity – biochemical, TCAMS antimalarial set, Kinase-Glo luminescence (AID 1159587). Particulars: recombinant PfPK7, Kinase-Glo ATP depletion luminescence.
Protein kinase 7 (PK7), Plasmodium falciparum 3D7 (PF3D7_0213400), sequence (Q7YTF7 1-343): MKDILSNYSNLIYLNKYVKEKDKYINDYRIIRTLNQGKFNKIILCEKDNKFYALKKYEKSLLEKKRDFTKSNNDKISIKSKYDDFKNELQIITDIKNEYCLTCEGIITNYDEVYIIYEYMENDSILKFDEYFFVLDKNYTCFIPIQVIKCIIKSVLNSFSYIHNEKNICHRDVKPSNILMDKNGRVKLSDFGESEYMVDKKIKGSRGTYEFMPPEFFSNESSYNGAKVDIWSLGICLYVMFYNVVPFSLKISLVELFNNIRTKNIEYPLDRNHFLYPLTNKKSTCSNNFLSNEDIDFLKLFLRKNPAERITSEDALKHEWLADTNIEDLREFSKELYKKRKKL
The target of assay [8] is Calcium-dependent protein kinase 4 (Plasmodium falciparum (isolate 3D7)) (UniProt Q8IBS5). Nature of the assay: PfCDPK4 kinase inhibitors, biochemical, TCAMS library (AID 1159588; cut-off not given, nearly all actives have IC50 up to about 0.91 µM). Particulars: recombinant PfCDPK4, Kinase-Glo ATP depletion luminescence.
Calcium-dependent protein kinase 4 (Plasmodium falciparum (isolate 3D7)), sequence (Q8IBS5 whole entry, looked up): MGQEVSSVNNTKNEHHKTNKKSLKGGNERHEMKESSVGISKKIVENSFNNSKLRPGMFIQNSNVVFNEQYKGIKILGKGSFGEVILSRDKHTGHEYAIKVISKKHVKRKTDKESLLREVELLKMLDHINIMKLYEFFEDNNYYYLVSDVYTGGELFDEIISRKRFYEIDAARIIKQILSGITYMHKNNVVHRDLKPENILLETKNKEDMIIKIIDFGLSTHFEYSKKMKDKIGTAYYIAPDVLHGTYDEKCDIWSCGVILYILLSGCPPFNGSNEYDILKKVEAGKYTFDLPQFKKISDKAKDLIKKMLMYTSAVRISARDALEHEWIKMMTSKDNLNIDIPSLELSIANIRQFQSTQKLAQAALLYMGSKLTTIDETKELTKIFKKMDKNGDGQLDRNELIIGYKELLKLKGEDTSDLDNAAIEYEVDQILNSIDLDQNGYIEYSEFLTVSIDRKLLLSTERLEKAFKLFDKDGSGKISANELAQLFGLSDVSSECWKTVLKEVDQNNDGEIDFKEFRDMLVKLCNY

Values without a mark were called inactive. For some of these results: Potency and affinity values are given separately. Active and inactive are the calls of the source. Unless noted, the rule behind the calls is not given here.

Consider `CC(=O)N(C)c1cccc(C(=O)Nc2ccc(-c3cccc(-c4nc5c(C)cccc5[nH]4)c3)cc2)c1`, for which the growth inhibition in assay [1] was 68% (active); in assay [4], 97% (active). For the same compound, the inhibition was 86% (active) in assay [2] and -2% in assay [3]. The outcome in assay [5], in assay [6], in assay [7] and in assay [8] was inactive.

On to `COc1cccc(CNC(=O)c2ccnc(-c3ccc(CNCCOc4ccccc4)cc3)c2)c1`, for which the growth inhibition in assay [1] is 10%; in assay [4], 83% (active). For the same compound, the inhibition in assay [2] was 23%; in assay [3], -4%. Besides, the result in assay [5], in assay [6], in assay [7] and in assay [8] was inactive.

Take `OC1CCCN(Cc2cccc(-c3ccc(-c4nc5ccc(C(F)(F)F)cc5[nH]4)cc3)c2)C1` (stereo not given): the growth inhibition in assay [1] was 91% (active); in assay [4], 100% (active). Moreover, the inhibition in assay [2] is 27%; in assay [3], 4%. Besides, the result in assay [5], in assay [6], in assay [7] and in assay [8] was inactive.

Take `N#Cc1ccc(NC(=O)NC2CCN(CCCCCNC(=O)/C=C/c3ccc(Cl)c(Cl)c3)CC2)cc1`: the figures for the growth inhibition in assay [1] and in assay [4] were 4% and 98% (active), respectively. For the same compound, the inhibition in assay [2] was 15%; in assay [3], 0%. The outcome in assay [5], in assay [6], in assay [7] and in assay [8] was inactive.

`Cc1[nH]c(C)c(-c2ccc(CCc3cccc(C(F)(F)F)c3)nc2)c(=O)c1Cl`: the growth inhibition in assay [1] is 97% (active); in assay [4], 99% (active). Moreover, the inhibition in assay [2] was 28%; in assay [3], -2%. Besides, the result in assay [5], in assay [6], in assay [7] and in assay [8] was inactive.

For the compound `CCn1c(C)cc(C=C2SC(=Nc3ccccc3)NC2=O)c1C`, the figures for the growth inhibition in assay [1] and in assay [4] were 87% (active) and 90% (active), respectively. Also, the inhibition in assay [2] was 27%; in assay [3], 3%. For the same compound, the outcome in assay [5], in assay [6], in assay [7] and in assay [8] was inactive.

As to `O=C(NCCCCN1CCC(c2ccc3c(c2OCCO)CCCC3)CC1)c1ccc(-c2ccc(C(F)(F)F)cc2)cc1`, the results for the growth inhibition in assay [1] and in assay [4] were 38% and 98% (active), respectively. Also, the inhibition was 100% (active) in assay [2] and 6% in assay [3]. The result in assay [5], in assay [6], in assay [7] and in assay [8] was inactive.

For `OC(CNCc1ccccc1OCc1ccccc1)c1cc(C(F)(F)F)cc(C(F)(F)F)c1` (stereo not given), the results for the growth inhibition in assay [1] and in assay [4] were 99% (active) and 100% (active), respectively. Besides, the inhibition in assay [2] and in assay [3] was 3% each time. Also, the result in assay [5], in assay [6], in assay [7] and in assay [8] was inactive.

Take `Cc1cc(CNCCCCCNCc2ccc(Cl)cc2)ccc1O`: the figures for the growth inhibition in assay [1] and in assay [4] were -1% and 98% (active), respectively. Besides, the inhibition is 12% in assay [2] and -7% in assay [3]. Moreover, the result in assay [5], in assay [6], in assay [7] and in assay [8] was inactive.

For `Cc1ccc(NC(=O)c2ccc(CN3CCCN(Cc4cccc(Cl)c4)CC3)cc2)cc1C`, the growth inhibition is 18% in assay [1] and 84% (active) in assay [4]. The figures for the inhibition in assay [2] and in assay [3] were 41% and 2%, respectively. In addition, the result in assay [5], in assay [6], in assay [7] and in assay [8] was inactive.

As for `COc1c(C2CCN(CCCCNC(=O)C=Cc3cc4cc(Cl)ccc4o3)CC2)ccc2c1CCCC2`, the growth inhibition was 19% in assay [1] and 87% (active) in assay [4]. Also, the inhibition was 33% in assay [2] and 2% in assay [3]. Moreover, the result in assay [5], in assay [6], in assay [7] and in assay [8] was inactive.

Take `COc1cc2nc(N3CCC(CNC(=O)c4ccc(-c5ccc(O)cc5)cc4)CC3)nc(N)c2cc1OC`: the growth inhibition in assay [1] was 78% (active); in assay [4], 102% (active). The inhibition was 34% in assay [2] and -2% in assay [3]. Besides, the result in assay [5], in assay [6], in assay [7] and in assay [8] was inactive.

Regarding `Cn1nc(-c2ccc(NC(=O)Nc3cc(C(F)(F)F)ccc3F)c(F)c2)c2cnc(NCCCN3CCOCC3)nc21`, the results for the growth inhibition in assay [1] and in assay [4] were 62% (active) and 100% (active), respectively. In addition, the inhibition in assay [2] is 31%; in assay [3], 3%. Also, the outcome in assay [5], in assay [6], in assay [7] and in assay [8] was inactive.

Consider `COc1ccc2c(NN=Cc3ccccc3F)cc(C)nc2c1`, for which the growth inhibition was 12% in assay [1] and 90% (active) in assay [4]. For the same compound, the inhibition is 4% in assay [2] and 2% in assay [3]. The outcome in assay [5], in assay [6], in assay [7] and in assay [8] was inactive.

In the case of `COc1cc2c(Nc3cccc(NC(=O)c4ccccc4)c3)ncnc2cc1OCCCN1CCOCC1`, the growth inhibition in assay [1] was 100% (active); in assay [4], 101% (active). Further, the inhibition in assay [2] is -14%; in assay [3] it was 5%. In addition, the result in assay [5], in assay [6], in assay [7] and in assay [8] was inactive.

Take `Nc1nc(N)c2cc(Sc3ccc4ccccc4c3)ccc2n1`: the results for the growth inhibition in assay [1] and in assay [4] were 92% (active) and 95% (active), respectively. The inhibition is 66% (active) in assay [2] and 0% in assay [3]. For the same compound, the result in assay [5], in assay [6], in assay [7] and in assay [8] was inactive.

Consider `COc1ccc2nccc([C@@H](O)CN3CCC(NS(=O)(=O)c4cc(Br)c(Br)s4)CC3)c2c1`, for which the growth inhibition in assay [1] was 36%; in assay [4] it was 92% (active). Besides, the inhibition in assay [2] is 14%; in assay [3], -2%. The result in assay [5], in assay [6], in assay [7] and in assay [8] was inactive.

Regarding `Fc1cc(CN2CCCC2)ccc1OCCCN1CCN(c2cccc(Cl)c2Cl)CC1`, the growth inhibition in assay [1] was 15%; in assay [4], 82% (active). Also, the inhibition is 67% (active) in assay [2] and -1% in assay [3]. Besides, the outcome in assay [5], in assay [6], in assay [7] and in assay [8] was inactive.

For `CCCN1CCN(CCCNC(=O)c2cc3c(-c4ccc(Cl)cc4)nn(C)c3s2)CC1`, the growth inhibition in assay [1] was 20%; in assay [4] it was 88% (active). The results for the inhibition in assay [2] and in assay [3] were 46% and -3%, respectively. The result in assay [5], in assay [6], in assay [7] and in assay [8] was inactive.

Take `COc1ccc(Cl)cc1-c1nc(C(=O)NCCN2CCCCC2)c(C)s1`: the values for the growth inhibition in assay [1] and in assay [4] were 10% and 97% (active), respectively. For the same compound, the inhibition is 16% in assay [2] and -7% in assay [3]. The result in assay [5], in assay [6], in assay [7] and in assay [8] was inactive.
